From PubChem
AHR activator = activates the human aryl hydrocarbon receptor | P35869 | AHR-responsive luciferase reporter cells, luminescence | activation, % at 5 µM | hit rate 2.5% among 320,000 | AID 2796; in the data active = activation above about 47%
Target sequence (P35869 whole entry, looked up): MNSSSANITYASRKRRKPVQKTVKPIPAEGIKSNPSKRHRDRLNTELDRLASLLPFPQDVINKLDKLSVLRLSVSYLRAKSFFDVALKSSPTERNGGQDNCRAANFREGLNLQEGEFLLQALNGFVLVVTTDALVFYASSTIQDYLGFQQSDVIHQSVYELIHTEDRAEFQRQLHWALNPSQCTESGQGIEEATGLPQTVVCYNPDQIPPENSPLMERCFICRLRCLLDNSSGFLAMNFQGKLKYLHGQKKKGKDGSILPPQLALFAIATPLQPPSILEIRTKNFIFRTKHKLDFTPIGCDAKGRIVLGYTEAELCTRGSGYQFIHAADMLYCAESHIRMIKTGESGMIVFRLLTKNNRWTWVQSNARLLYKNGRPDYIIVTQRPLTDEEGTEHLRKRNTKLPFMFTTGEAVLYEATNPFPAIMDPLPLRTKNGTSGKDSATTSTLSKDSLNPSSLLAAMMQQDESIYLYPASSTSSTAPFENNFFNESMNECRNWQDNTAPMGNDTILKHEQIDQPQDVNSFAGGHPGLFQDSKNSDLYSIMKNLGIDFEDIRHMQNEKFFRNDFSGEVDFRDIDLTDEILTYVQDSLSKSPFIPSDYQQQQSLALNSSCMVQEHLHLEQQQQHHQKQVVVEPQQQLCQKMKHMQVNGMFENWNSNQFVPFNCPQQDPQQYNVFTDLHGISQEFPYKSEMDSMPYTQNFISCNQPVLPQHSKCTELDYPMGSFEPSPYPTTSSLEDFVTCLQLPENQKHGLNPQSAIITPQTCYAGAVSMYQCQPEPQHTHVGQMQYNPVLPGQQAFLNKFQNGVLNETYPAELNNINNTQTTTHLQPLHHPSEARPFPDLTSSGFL
hgDAF12 agonist = agonists of H. glycines DAF-12 nuclear receptor. hit rate 1.8% among 370,000. HEK293 GAL4-hgDAF12 UAS-luciferase reporter, agonist luminescence; normalized to butyrate control. activation, % at 6.8 µM. AID 687014;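 active = activation above a cutoff set at the mean of all screened compounds plus 3 SD, cut at about 10% in these data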
hcDAF-12 act = activates DAF-12 receptor from parasite H. contortus; HEK293 hcDAF-12 lit1-tk-luc reporter, luminescence; 0% DMSO, 100% Δ7-dafachronic acid; activation, % at 6.8 µM; hit rate 1.4% among 370,000; AID 652067;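 active = activation above the mean of all tested compounds plus 3 SD, cut at about 5.5% in these data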
ssDAF-12 act = activates DAF-12 receptor from parasite S. stercoralis. hit rate 1% among 370,000. HEK293 ssDAF-12/GRIP1 lit1-tk-luc reporter, luminescence; % of 3 µM dafachronic acid response. activation, % at 6.8 µM;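 active = activation above the mean over all tested compounds plus 3 SD, cut at about 0.9% in these data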
DAX1 inh-1 = NR0B1 (DAX1) inhibition; P51843; HEK293 Gal4-DAX1 luciferase reporter, luminescence; inhibition, % at 6.75 µM; hit rate 0.99% among 340,000;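 active = inhibition above the mean over all tested compounds plus 3 SD, cut at about 4.2% in these data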;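 note: inhibition shows as a rise in luminescence from relieved DAX1 repression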
DAX1 inh-2 = blocks DAX1 repression of SF-1 activated StAR promoter. HEK293T StAR-luciferase reporter, SF-1/DAX-1 repression relief. hit rate 1.1% among 370,000. AID 652010. inhibition, % at 6.8 µM;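 active = inhibition above the mean over all tested compounds plus 3 SD, cut at about 3.6% in these data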;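 note: higher inhibition means more luminescence from relief of DAX-1 repression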
Numbers stand for hits; i = inactive; nt = no result shown. Compounds with a hit are over-represented: about 5.7% of the library has one in this group of screens.

SMILES	AHR activator	hgDAF12 agonist	hcDAF-12 act	ssDAF-12 act	DAX1 inh-1	DAX1 inh-2
CC(OC(=O)c1ccc(Cl)nc1)C(=O)NC1(C#N)CCCCC1 (configuration not stated)	i	i	i	i	4.5	i
O=C(C(=O)N1CCc2ccccc2C1)c1cn(CC(=O)N2CCOCC2)c2ccccc12	i	i	i	1.8	i	i
Cc1ccc(NC(=O)Nc2cccc(C)n2)c(C)c1	56	i	i	i	i	i
CC(=O)COc1cccc2ccc(/C=C/c3ccc(Br)s3)nc12	72	i	i	i	i	i
CCCNC(=O)c1cc2c3ccccc3n(C)c2s1	52	i	i	i	i	i
Cc1ccccc1C(=O)Nc1cccc(NC(=O)c2ncn[nH]2)c1	i	i	i	i	i	i
Cc1ccc(Oc2ncccc2NC(=O)CCCC(=O)O)c2c1CCC2	i	i	i	i	nt	i
CNCCOc1ccc(Cl)c(Cl)c1	i	i	i	i	5.3	i
CC(=O)c1c(N)[nH]c(-c2ccccc2)nc1=S	62	nt	nt	nt	i	nt
CCOC(=O)COc1cccc2c(=O)n(CC(=O)NCc3ccc(F)cc3)ccc12	i	i	i	i	i	i
CCOC(=O)C(C)Oc1cccc2c(=O)n(CC(=O)Nc3ccc(OCC)cc3)ccc12 (configuration not stated)	i	i	i	i	i	i
CCc1ccc2nc(NC(=O)CN3C(=O)NC4(CCCC4)C3=O)sc2c1	i	10.9	i	i	i	i
FC(F)(F)Oc1ccc(Nc2nc3ccccc3o2)cc1	i	i	5.7	i	i	i
N#CCCCSc1nnc(-c2ccccn2)o1	i	i	i	i	i	i
COc1ccc(Nc2nc(-c3ccccc3)c3ccccc3n2)cc1	i	i	i	i	i	i
O=C(CNCC1CCCO1)Nc1ccc([N+](=O)[O-])cc1C(=O)Nc1ccccc1F (configuration not stated)	i	i	i	i	i	i
COc1ccc2[nH]c3c(Cl)ncnc3c2c1	i	i	i	i	i	i
Cc1cccnc1NC(=S)Nc1ccc(F)cc1F	i	11	i	i	i	i
COc1cccc(-c2nn(-c3ccccc3)cc2CO)c1	i	i	i	i	i	i
O=C(NC(=S)Nc1ccc(Cl)cn1)c1cccs1	i	i	i	1.1	5.5	i
O=C(c1cc2cc(Cl)ccc2oc1=O)N1CCCC1	i	i	i	i	i	i
O=C(CCn1nc(-c2ccccc2)ccc1=O)N1CCOCC1	i	i	i	i	i	i
O=C(O)c1ccc(/C=N/Nc2ncc(Cl)cc2Cl)cc1	i	i	i	i	6.5	i
Cc1ccc(C(=O)NCC(=O)OC(C)C(=O)Nc2ccccc2[N+](=O)[O-])s1 (configuration not stated)	i	i	i	i	i	3.6
COCCCN1C(=O)c2ccc(C(=O)Nc3ccccc3OC)cc2C1=O	67	i	i	i	i	i
SMILES	AHR activator	hgDAF12 agonist	hcDAF-12 act	ssDAF-12 act	DAX1 inh-1	DAX1 inh-2
Cc1c(Cl)c([N+](=O)[O-])nn1CC(=O)NCc1ccco1	i	i	i	i	i	i
c1ccc(-c2ccc(SCc3cccnc3)nn2)nc1	i	i	i	i	i	i
CCN(CC)C(=O)[C@H]1C[C@H](CC(=O)NCc2ccc(OC)c(OC)c2)C(=O)N2CCc3c([nH]c4cc(-c5ccco5)ccc34)[C@]12C	nt	i	i	i	i	i
O=C(CSCC(=O)N1CCOCC1)Nc1nc(-c2ccc3c(c2)OCO3)cs1	50	i	i	i	i	i
COc1cc(O)c2c(=O)cc(-c3ccccc3)oc2c1	i	i	i	i	i	i
C/C(=N\NC(=O)c1cc2ccccc2cc1O)c1ccc(C)o1	i	i	i	i	i	i
O=C(NCc1ccccc1)c1ccc(Cl)cc1[N+](=O)[O-]	i	i	i	i	i	i
CC(=O)Nc1ccc(S(=O)(=O)N2C(=O)c3cccc4cccc2c34)cc1	i	i	i	i	nt	i
Cc1cc(C)nc(N/N=C/c2ccccc2Cl)n1	i	i	i	i	nt	i
O=C(COC(=O)c1nc(Cl)ccc1Cl)Nc1ccc(Cl)cn1	i	i	5.7	1.0	i	i
CCOC(=O)c1cc(CC)sc1NC(=O)COC(=O)c1cnccn1	i	i	i	i	i	i
O=C/C(=C\Nc1ccc(Cl)cn1)c1nc2ccccc2o1	i	i	i	i	i	i
CCC(=O)Nc1nc2ccc3sc(C)nc3c2s1	68.7	i	i	i	i	i
O=[N+]([O-])c1ccc(NN=Cc2cc(Br)ccc2O)nc1	nt	i	i	i	i	i
O=C(c1cccs1)N1C[C@@H](n2cc(C3CC3)nn2)[C@H](O)C[C@@H]1c1ccccc1	nt	i	i	i	i	i
C/C(CCc1ccc2c(c1)OCO2)=N\NC(=O)c1ccc(C)cc1C	i	13	i	i	i	i
CCOC(=O)CN1C(=O)C(C)(C)Oc2ccc(C(=O)Nc3ccccc3OC)cc21	i	i	i	i	i	i
CCCn1c(=N)c(C(=O)NC2CCCC2)cc2c(=O)n3cccc(C)c3nc21	57	i	i	i	i	i
COc1ccc(-c2csc(NC3OC(=O)c4c3ccc(OC)c4OC)n2)cc1OC (configuration not stated)	i	i	i	i	i	i
CC(/C=C/C(=O)c1ccc(C)cc1)=C\c1ccccc1	63.6	i	i	i	5.3	i
COc1ccc(-c2nnc(SCC(=O)c3ccc(C)o3)o2)cc1	nt	i	i	i	i	i
Cc1cccc(N/N=C2/COC(C)(C)CC2=O)c1	i	13.1	i	i	i	i
Cc1ccc(C(=O)Nc2nc3ccccc3[nH]2)cc1	i	i	i	i	i	i
O=C(COC(=O)CNS(=O)(=O)c1ccc(Br)cc1Cl)NCCc1ccccc1	i	i	i	1.4	i	i
N#CC1=C(SCC(=O)c2ccccc2)NC2=C(C(=O)CCC2)C1c1ccco1 (configuration not stated)	i	13	i	i	i	i
SMILES	AHR activator	hgDAF12 agonist	hcDAF-12 act	ssDAF-12 act	DAX1 inh-1	DAX1 inh-2
O=C1NC[C@@H](CCCCN2C[C@H](Cc3ccccc3)N(CCc3ccccc3)C(=O)C2=O)N(Cc2ccccc2)C1=O	nt	i	i	i	nt	i
CCCCCCn1cc(CN(C)C2CN(Cc3cn(CCCCCC)nn3)S(=O)(=O)C2)nn1 (configuration not stated)	nt	i	i	i	nt	i
Cc1cc(/C=N/NC(=O)c2cccc(F)c2)c(C)n1-c1ccccc1	i	11.0	i	i	4.5	i
O=C(Nc1ccccc1F)c1ccccc1C(=O)Nc1ccccc1F	i	i	i	i	nt	i
CC(NC(=O)Nc1ccc(F)cc1F)c1ccc2c(c1)OCO2 (configuration not stated)	i	i	i	i	i	i
COC(=O)c1cccc(NC(=O)CCCN2C(=O)NC3(CCCC3)C2=O)c1	nt	i	i	i	i	i
COc1ccc2ccccc2c1/C=N/n1cnnc1	i	i	6.5	i	i	i
Oc1ccc2ccccc2c1N=Nc1ccccc1F	50	i	6.4	i	i	i
